Experimental data taken from PubChem BioAssay (Tox21).
A number with no mark means an inactive call. Records with an inconclusive call do not appear. Where a call stands in place of a potency, no number is given. The source made the active and inactive calls. Unless noted, the call rests on the fitted dose curve; in most records, active means well fitted curve in the direction sought with a large enough effect in the repeat runs; inconclusive means weak or mixed curves; inactive means no such curve, though single readings can be large; an effect the other way counts as inactive or inconclusive.

What was measured:
[1] = qHTS assay for small molecule agonists of the p53 signaling pathway (AID 651631; calls by dose curve; further: nearly all actives have a fitted effect of over 15% in size; further: potency means the concentration at half of the fitted maximal effect)
Method in brief: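 Quantitative high-throughput format: 4,000 p53RE-bla HCT-116 cells/well, 5 h pre-incubation, 16 h compound exposure at 37 °C, 2 h room-temperature substrate step, fluorescence intensity measured.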

[2] = qHTS assay for small molecules that induce genotoxicity in human embryonic kidney cells expressing luciferase-tagged ATAD5 (AID 651632); further: nearly all actives have a fitted effect of over 15% in size
Method in brief: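 Increased luciferase signal from ATAD5-tagged reporter cells indicates DNA-damage-driven ATAD5 induction. HEK293T cells are treated for 16 hr at 37C before detection with Amplite.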

[3] = qHTS assay for small molecule agonists of the p53 signaling pathway - cell viability (AID 651633; calls by dose curve; further: nearly all actives have a fitted effect of over 30% in size; further: potency means the concentration at half of the fitted maximal effect)
Method in brief: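 p53RE-bla cells, seeded at 4,000 per well and rested 5 h at 37 C/5% CO2, received compounds in DMSO for 16 h at 37 C. CellTiter-Glo was then added, and luminescence was read after 30 min at room temperature to gauge cytotoxicity.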

[4] = qHTS assay for small molecules that induce genotoxicity in human embryonic kidney cells expressing luciferase-tagged ATAD5 - cell viability (AID 651634; calls by dose curve; further: nearly all actives have a fitted effect of over 25% in size; further: potency means the concentration at half of the fitted maximal effect)
Method in brief: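 Cytotoxicity counterscreen in HEK293T cells bearing an ATAD5-luciferase reporter: live-cell protease activity measured by CellTiter-Fluor fluorescence after 15.5 hr compound exposure.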

[5] = qHTS assay for small molecule disruptors of the mitochondrial membrane potential - cell viability (AID 720634; calls by dose curve; further: nearly all actives have a fitted effect of over 20% in size; further: potency means the concentration at half of the fitted maximal effect)
Method in brief: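 After overnight attachment at 37 C, HepG2 cells received compound or DMSO vehicle for 1 hr. Viability is then taken from ATP-driven luminescence following a 30 min room-temperature CellTiter-Glo step.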

[6] = qHTS assay for small molecule disruptors of the mitochondrial membrane potential (AID 720635); further: potency means the concentration at half of the fitted maximal effect
Method in brief: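 HepG2 cells (2,000/well) attached overnight at 37C, then took compound for 1 hr at 37C, 5% CO2. Mito-MPS dye was added for 30 min; fluorescence was read at 490/535 nm (monomers) and 540/590 nm (aggregates).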

[7] = qHTS assay to test for compound auto fluorescence at 590 nm (red) in HepG2 cells (AID 720674)
Method in brief: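 Compound auto-fluorescence is scored relative to Rose Bengal sodium, measured at 540/590 nm in live HepG2 cultures after 1 hr compound contact (37 C, 5% CO2).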

[8] = qHTS assay to test for compound auto fluorescence at 535 nm (green) in HepG2 cells (AID 720675)
[9] = qHTS assay to test for compound auto fluorescence at 460 nm (blue) in HEK293 cells (AID 720678)
Method in brief: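 HEK293 cells (2,000 per well, medium with 10% dialyzed FBS) attached for 4-5 hr at 37C, then received compound and stood overnight at 37C, 5% CO2. Blue fluorescence was read at Ex/Em 405/460 nm and expressed relative to triamterene.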

[10] = qHTS assay to test for compound auto fluorescence at 590 nm (red) in HEK293 cells (AID 720679)
Method in brief: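 HEK293 cells (2,000/well, medium with 10% dialyzed FBS) attached for 4-5 hr at 37C, received 23 nL compound and were incubated overnight at 37C, 5% CO2. Red fluorescence was then read at 540/590nm Ex/Em, referenced to Rose Bengal sodium.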

For `Nc1ncnc2c1ncn2[C@H]1CC[C@@H](CO)O1`, the Potency [1] was “inactive”, the Potency [2] was “inactive” and the Potency [3] was “inactive”. For the same compound, the Potency [4] was “inactive”, the Potency [5] was “inactive” and the Potency [6] was “inactive”. For the same compound, the outcome [7] was “inactive”, the outcome [8] was “inactive” and the Potency [9] was “inactive”. For the same compound, the outcome [10] was “inactive”.

In the case of `COc1cc(Nc2c(C#N)cnc3cc(OCCCN4CCN(C)CC4)c(OC)cc23)c(Cl)cc1Cl`, the Potency [1] is reported as 11.9 µM (active), the Potency [2] is reported as “inactive” and the Potency [3] is reported as 26.6 µM (active). The Potency [4] was 29.8 µM (active), the Potency [5] was “inactive” and the Potency [6] was 0.376 µM (active). The outcome [7] was “inactive”, the outcome [8] was “inactive” and the Potency [9] was “inactive”. For the same compound, the outcome [10] was “inactive”.

In the case of `C=C1C[C@@]23CC[C@H]4[C@@](C)(CCC[C@@]4(C)C(=O)O[C@@H]4O[C@H](CO)[C@@H](O)[C@H](O)[C@H]4O)[C@@H]2CC[C@]1(O[C@@H]1O[C@H](CO)[C@@H](O)[C@H](O[C@@H]2O[C@H](CO)[C@@H](O)[C@H](O)[C@H]2O)[C@H]1O[C@@H]1O[C@H](CO)[C@@H](O)[C@H](O)[C@H]1O)C3`, the Potency [1] is reported as “inactive”, the Potency [2] is reported as “inactive” and the Potency [3] is reported as “inactive”. For the same compound, the Potency [4] was “inactive”, the Potency [5] was “inactive” and the Potency [6] was “inactive”. The outcome [7] was “inactive”, the outcome [8] was “inactive” and the outcome [10] was “inactive”.

With `O=C1c2ccccc2C(=O)C1c1ccc(Br)cc1` the Potency [1] was “inactive”, the Potency [2] was “inactive” and the Potency [3] was “inactive”. For the same compound, the Potency [4] was “inactive”, the Potency [5] was “inactive” and the Potency [6] was “inactive”. For the same compound, the outcome [7] was “inactive”, the outcome [8] was “inactive” and the outcome [10] was “inactive”.

In the case of `CC(C)(C)C(=O)C(=O)O`, the Potency [1] is reported as “inactive”, the Potency [2] is reported as “inactive” and the Potency [3] is reported as “inactive”. The Potency [4] was “inactive”, the Potency [5] was “inactive” and the Potency [6] was “inactive”. The outcome [7] was “inactive”, the outcome [8] was “inactive” and the Potency [9] was “inactive”. The outcome [10] was “inactive”.

With `CCOC(=O)c1ccc(I)cc1` the Potency [1] was “inactive”, the Potency [2] was “inactive” and the Potency [3] was “inactive”. For the same compound, the Potency [4] was “inactive”, the Potency [5] was “inactive” and the Potency [6] was “inactive”. For the same compound, the outcome [7] was “inactive”, the outcome [8] was “inactive” and the Potency [9] was “inactive”. For the same compound, the outcome [10] was “inactive”.

In the case of `Clc1ccc(Nc2nnc(Cc3ccncc3)c3ccccc23)cc1`, the Potency [1] is reported as “inactive”, the Potency [2] is reported as “inactive” and the Potency [3] is reported as “inactive”. For the same compound, the Potency [4] was “inactive”, the Potency [5] was 18.8 µM (active) and the Potency [6] was 26.6 µM (active). The outcome [7] was “inactive”, the outcome [8] was “inactive” and the Potency [9] was “inactive”. The outcome [10] was “inactive”.

With `CC(O)c1ccccc1` (centres undefined) the Potency [1] was “inactive”, the Potency [2] was “inactive” and the Potency [3] was “inactive”. The Potency [4] was “inactive”, the Potency [5] was “inactive” and the outcome [7] was “inactive”. The outcome [8] was “inactive”, the Potency [9] was “inactive” and the outcome [10] was “inactive”.

In the case of `CCCCOc1ccc(OCCCN2CCOCC2)cc1`, the Potency [1] is reported as “inactive”, the Potency [2] is reported as “inactive” and the Potency [3] is reported as “inactive”. The Potency [4] was “inactive”, the Potency [5] was “inactive” and the fluorescence, relative to Rose Bengal [7] was -0.141% [at 18.6 µM]. The fluorescence, % of fluorescein control [8] was -0.0009% [at 18.6 µM], the fluorescence, % of triamterene [9] was -0.0611% [at 18.6 µM] and the fluorescence, % of fluorescent control [10] was -0.188% [at 18.6 µM].

For `CO[C@]1(NC(=O)CSC(F)F)C(=O)N2C(C(=O)O)=C(CSc3nnnn3CCO)CO[C@H]21`, the Potency [1] was “inactive”, the Potency [2] was “inactive” and the Potency [3] was “inactive”. For the same compound, the Potency [4] was “inactive”, the Potency [5] was “inactive” and the Potency [6] was “inactive”. For the same compound, the outcome [7] was “inactive”, the outcome [8] was “inactive” and the Potency [9] was “inactive”.

With `CC[N+](CC)(CCNC(=O)C(=O)NCC[N+](CC)(CC)Cc1ccccc1Cl)Cc1ccccc1Cl` the Potency [1] was “inactive”, the Potency [2] was “inactive” and the Potency [3] was “inactive”. The Potency [4] was “inactive”, the Potency [5] was “inactive” and the Potency [6] was “inactive”. The outcome [7] was “inactive”, the outcome [8] was “inactive” and the Potency [9] was “inactive”. For the same compound, the outcome [10] was “inactive”.

For `NC(=O)c1ccncc1`, the Potency [1] was “inactive”, the Potency [2] was “inactive” and the Potency [3] was “inactive”. For the same compound, the Potency [4] was “inactive”, the Potency [5] was “inactive” and the Potency [6] was “inactive”. The outcome [7] was “inactive”, the outcome [8] was “inactive” and the Potency [9] was “inactive”. For the same compound, the outcome [10] was “inactive”.

For `Cc1ccc(C(C)(C)O)cc1`, the Potency [1] was “inactive”, the Potency [2] was “inactive” and the Potency [3] was “inactive”. The Potency [4] was “inactive”, the Potency [5] was “inactive” and the Potency [6] was “inactive”. The outcome [8] was “inactive”, the Potency [9] was “inactive” and the outcome [10] was “inactive”.

With `Cc1ccc(OC(=O)c2ccccc2O)cc1` the Potency [1] was “inactive”, the Potency [2] was “inactive” and the Potency [3] was “inactive”. For the same compound, the Potency [4] was “inactive”, the Potency [5] was “inactive” and the Potency [6] was “inactive”. For the same compound, the outcome [7] was “inactive”, the outcome [8] was “inactive” and the Potency [9] was “inactive”. The outcome [10] was “inactive”.

In the case of `Oc1cccc(O)c1O`, the Potency [1] is reported as “inactive”, the Potency [2] is reported as “inactive” and the Potency [3] is reported as “inactive”. For the same compound, the Potency [4] was “inactive”, the Potency [5] was “inactive” and the outcome [7] was “inactive”. The outcome [8] was “inactive”, the Potency [9] was “inactive” and the outcome [10] was “inactive”.

For `O=C(Cn1ccnc1[N+](=O)[O-])NCCO`, the Potency [1] was “inactive”, the Potency [2] was “inactive” and the Potency [3] was “inactive”. For the same compound, the Potency [4] was “inactive”, the Potency [5] was “inactive” and the outcome [7] was “inactive”. The outcome [8] was “inactive”, the Potency [9] was “inactive” and the outcome [10] was “inactive”.

With `CCOC(=O)c1ccccc1C(=C1C=C(Br)C(=O)C(Br)=C1)c1cc(Br)c(O)c(Br)c1` the Potency [1] was 7.24 µM (active), the Potency [2] was “inactive” and the Potency [3] was 7.24 µM (active). The Potency [4] was 40.7 µM (active), the Potency [5] was “inactive” and the Potency [6] was 20.4 µM (active). The outcome [7] was “inactive”, the outcome [8] was “inactive” and the Potency [9] was “inactive”. For the same compound, the outcome [10] was “inactive”.

With `CCCC(=O)C(=O)O` the Potency [1] was “inactive”, the Potency [2] was “inactive” and the Potency [3] was “inactive”. For the same compound, the Potency [4] was “inactive”, the Potency [5] was “inactive” and the Potency [6] was “inactive”. The outcome [7] was “inactive” and the outcome [8] was “inactive”.

For `O=Cc1c2ccccc2c(Cl)c2ccccc12`, the Potency [1] was “inactive”, the Potency [2] was “inactive” and the Potency [3] was “inactive”. The Potency [4] was “inactive”, the Potency [5] was “inactive” and the Potency [6] was 8.42 µM (active). For the same compound, the outcome [7] was “inactive”, the outcome [8] was “inactive” and the Potency [9] was “inactive”. The outcome [10] was “inactive”.

For `Cc1ccc(CO)cc1`, the Potency [1] was “inactive”, the Potency [2] was “inactive” and the Potency [3] was “inactive”. For the same compound, the Potency [4] was “inactive”, the Potency [5] was “inactive” and the Potency [6] was “inactive”. The outcome [7] was “inactive”, the outcome [8] was “inactive” and the Potency [9] was “inactive”. For the same compound, the outcome [10] was “inactive”.

With `CC1(C)[C@@H](OC(=O)CCC(=O)O)CC[C@]2(C)[C@H]3C(=O)C=C4[C@@H]5C[C@@](C)(C(=O)O)CC[C@]5(C)CC[C@@]4(C)[C@]3(C)CC[C@@H]12` the Potency [1] was “inactive”, the Potency [2] was “inactive” and the Potency [3] was “inactive”. For the same compound, the Potency [4] was “inactive”, the Potency [5] was “inactive” and the Potency [6] was “inactive”. It also gave a fluorescence, relative to Rose Bengal [7] of -0.342% [at 18.6 µM], a fluorescence, % of fluorescein control [8] of -0.0594% [at 18.6 µM] and a fluorescence, % of fluorescent control [10] of 0.163% [at 18.6 µM].
